# Laboratory results from PubChem BioAssay (EPA / NIEHS).
# Inconclusive results are not listed. Active and inactive are the calls of the source. How the source made its calls, unless noted: active means hit-call score of the fitted dose curve at least 0.9, where 1 is the maximum; inactive means score below 0.9.
# Experiments:
# [1] = CCTE_Shafer_MEA_dev_burst_duration_mean: CCTE's Neural Network Formation Assay for Mean Burst Duration, Shafer Lab (AID 2284045)
# In short: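 Rat cortical cultures, 1.5 x 10^5 cells/well with laminin drop; continuous dosing days 0–12, media plus treatment refreshed DIV 5, 9. AxIS adaptive spike detection; mean single-electrode burst duration, AUC over four recordings, negative direction vs DMSO.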
# [2] = CCTE_Shafer_MEA_dev_interburst_interval_mean: CCTE's Neural Network Formation Assay for Mean Interburst Interval, Shafer Lab (AID 2284046);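 further: well-mean interburst interval of bursting electrodes as AUC over four recording days; curve fitted for decrease in interburst interval relative to DMSO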
# In short: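 Rat cortical neurons, 1.5 x 10^5 cells/well, 48-well MEA; compound from day 0 through DIV 12, media and treatment renewed DIV 5/9. Recordings DIV 5, 7, 9, 12; well-mean interburst interval → trapezoidal AUC, loss direction vs DMSO.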
# [3] = CCTE_Shafer_MEA_dev_network_spike_number: CCTE's Neural Network Formation Assay for Number of Network Spikes, Shafer Lab (AID 2284048);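 further: synchronized bursts across electrodes counted on days 5 7 9 12 and integrated as AUC; fit as a loss of signal meaning fewer network spikes than DMSO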
# In short: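 Rat cortical primary cultures on 48-well MEA (16 electrodes/well); continuous exposure DIV 0–12, full medium and treatment exchange DIV 5, 9. Readout: network spike count, AxIS adaptive detection, recordings DIV 5/7/9/12 collapsed to AUC; loss-of-signal fit, DMSO baseline.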
# [4] = CCTE_Shafer_MEA_dev_network_spike_peak: CCTE's Neural Network Formation Assay for Mean Number of Electrodes in Network Spike, Shafer Lab (AID 2284049);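 further: fitted for loss of signal meaning fewer electrodes in network spikes than DMSO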
# In short: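 Network-spike peak electrode count from recordings on days 5, 7, 9 and 12 was combined as trapezoidal area under the curve. Rat cortical cultures were treated continuously from plating, with compound renewed at each feed (DIV 5, 9); fits versus DMSO.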
# [5] = CCTE_Shafer_MEA_dev_spike_duration_mean: CCTE's Neural Network Formation Assay for Mean Spike Duration, Shafer Lab (AID 2284051);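 further: mean network spike duration pooled as area under curve over DIV 5 to 12 recordings; potency for a decrease in mean network spike duration versus DMSO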
# In short: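 Rat cortical primary cultures, 48-well MEA (16 electrodes/well); compound from plating, renewed DIV 5, 9. Network spike duration (AxIS adaptive detector) recorded DIV 5/7/9/12, combined as trapezoidal AUC; loss direction vs DMSO.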
# [6] = CCTE_Shafer_MEA_dev_network_spike_duration_std: CCTE's Neural Network Formation Assay for Standard Deviation of Network Spike Duration, Shafer Lab (AID 2284052);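 further: area under curve of spike duration SD across recording days 5 to 12; hits are decreases in network spike duration SD versus DMSO vehicle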
# In short: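 Rat cortical cultures, 1.5 x 10^5 cells/well, exposed continuously from plating to DIV 12 with media/compound renewal at DIV 5, 9. Spontaneous activity recorded DIV 5/7/9/12, AxIS adaptive spike detector; AUC across days; negative direction vs DMSO.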
# [7] = CCTE_Shafer_MEA_dev_per_network_spike_spike_number_mean: CCTE's Neural Network Formation Assay for Mean Number of Spikes in a Network Spike, Shafer Lab (AID 2284053);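 further: fitted as decrease in spikes per network spike relative to DMSO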
# In short: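 Rat cortical primary cultures on 48-well MEA; compound from day 0, re-dosed with full media change DIV 5, 9. Recorded DIV 5, 7, 9, 12; spikes in 0.05 s window at network-spike peak ÷ total network spikes; AUC; loss vs DMSO.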
# [8] = CCTE_Shafer_MEA_dev_per_network_spike_spike_percent: CCTE's Neural Network Formation Assay for Percent of Spikes in a Network Spike, Shafer Lab (AID 2284054)
# In short: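 Read-out: percent of spikes falling in a 0.05 s window at network-spike peak, from spontaneous MEA recordings on days 5, 7, 9 and 12; trapezoidal AUC; loss of signal versus DMSO. Rat cortical cultures, compound present throughout.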
# [9] = CCTE_Shafer_MEA_acute_AB: CCTE's Alamar Blue Assay for Cytotoxicity in the Neural Acute Assay, Shafer Lab (AID 2284069; active means hit-call score of the fitted dose curve at least 0.9, where 1 is the maximum;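 further: active compounds lower the viability signal compared with DMSO wells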)
# In short: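 Read-out: resazurin fluorescence (ex 544, em 590 nm) after CTB reagent at 1:6 dilution in fresh media. Cells: primary rat cortical neuron networks, DIV 13 or 15, chemically exposed on MEA plates; DMSO as negative control/baseline.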
# [10] = CCTE_Shafer_MEA_acute_LDH: CCTE's Lactate Dehydrogenase Assay for Cytotoxicity in the Neural Acute Assay, Shafer Lab (AID 2284086; active means hit-call score of the fitted dose curve at least 0.9, where 1 is the maximum;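 further: active means LDH release rises above DMSO vehicle level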)
# In short: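 Medium collected from MEA wells of primary rat cortical cultures (DIV 13 or 15) immediately after 40 min chemical exposure is assayed spectrophotometrically for lactate dehydrogenase activity. Endpoint fitted in positive direction versus DMSO.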
# [11] = CCTE_Shafer_MEA_dev_mutual_information_norm: CCTE's Neural Network Formation Assay for Mutual Information Normalization, Shafer Lab (AID 2284091);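 further: mutual information between electrodes summarised as area under curve across four recording days; potency is for a decrease in mutual information relative to DMSO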
# In short: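 Neurons from rat cortex were seeded at 1.5 x 10^5 cells/well onto PEI-coated MEAs in a laminin drop, then exposed to compound from day 0 for twelve days. Network recordings on four days gave mutual information, summarised by AUC relative to DMSO.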
# [12] = CCTE_Shafer_MEA_dev_correlation_coefficient_mean: CCTE's Neural Network Formation Assay for Mean Correlation Coefficient, Shafer Lab (AID 2284093);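 further: well mean pairwise spike train correlation integrated as AUC over recording days 5 to 12; potency fitted for loss of correlation relative to DMSO vehicle wells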
# In short: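 Rat cortical cultures, 1.5 x 10^5 cells/well, dosed from day 0 for 12 days. Spontaneous spikes recorded DIV 5/7/9/12; electrode-pair correlation coefficients averaged, AUC taken. Fit in loss direction vs DMSO.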
# [13] = CCTE_Mundy_HCI_Cortical_Synap_Neur_Matur_NeuriteSpotCountPerNeuriteLength: CCTE's Synaptogenesis and Neurite Maturation Assay in rat cortical cells for Neurite Spot Count per Neurite Length, Mundy Lab (AID 2284210)
# In short: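 Read-out: synaptophysin puncta counted along MAP2-stained neurites, normalised to neurite length, by automated high-content imaging. Rat cortical cells; AraC DIV 5; chemical dosing DIV 7; termination DIV 12. DMSO baseline.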
# [14] = CCTE_Mundy_HCI_Cortical_Synap_Neur_Matur_BPCount: CCTE's Synaptogenesis and Neurite Maturation Assay in rat cortical cells for Branch Point Count, Mundy Lab (AID 2284211)
# In short: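 HCI read-out of branch points from MAP2/synaptophysin/Hoechst immunofluorescence; rat cortical cultures, AraC DIV 5, dosing DIV 7, fixed DIV 12; fit in positive direction vs DMSO baseline.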
# [15] = CCTE_Mundy_HCI_Cortical_NOG_NeuriteCount: CCTE's Neurite Outgrowth Assay in rat cortical cells for Neurite Count, Mundy Lab (AID 2284212);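 further: cells fixed about two days after chemical exposure began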
# In short: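 Rat cortical primary cells; compound added 2 h post-plating, 1/10 dilution of working solution. Anti-betaIII-tubulin/AF488 ICC; ArrayScan neurite count vs DMSO.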
# [16] = CCTE_Mundy_HCI_Cortical_NOG_NeuriteLength: CCTE's Neurite Outgrowth Assay in rat cortical cells for Neurite Length, Mundy Lab (AID 2284213)
# In short: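 First, rat primary cortical cells were plated and, 2 h later, given test chemical as a 1/10 dilution. Finally, βIII-tubulin immunostaining enabled automated imaging of neurite length.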
# [17] = CCTE_Mundy_HCI_Cortical_Synap_Neur_Matur_NeuriteLength: CCTE's Synaptogenesis and Neurite Maturation Assay in rat cortical cells for Neurite Length, Mundy Lab (AID 2284214)
# In short: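 Cultures of rat primary cortical cells received chemical at DIV 7 and were fixed at DIV 12, after glial arrest with AraC at DIV 5. Neurite length was measured by automated imaging of MAP2 immunofluorescence.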
# [18] = CCTE_Mundy_HCI_Cortical_Synap_Neur_Matur_NeuriteSpotCountPerNeuron: CCTE's Synaptogenesis and Neurite Maturation Assay in rat cortical cells for Neurite Spot Count per Neuron Count, Mundy Lab (AID 2284215)
# In short: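 Rat primary cortical cultures given AraC at DIV 5, dosed from DIV 7 to DIV 12 with media change. Fixed, stained for MAP2, synaptophysin and Hoechst; neurite-associated synaptophysin puncta per neuron quantified by high-content imaging versus DMSO.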
# [19] = CCTE_Mundy_HCI_Cortical_Synap_Neur_Matur_SynapseCount: CCTE's Synaptogenesis and Neurite Maturation Assay in rat cortical cells for Synapse Count, Mundy Lab (AID 2284218)
# In short: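 Cells were plated, allowed 2 hr to attach, treated with AraC at DIV 5, then exposed to chemicals from DIV 7 until DIV 12. After fixation and MAP2/synaptophysin immunolabelling, synapses per neuron were quantified by automated imaging against DMSO.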
# [20] = CCTE_Mundy_HCI_Cortical_Synap_Neur_Matur_NeuriteCount: CCTE's Synaptogenesis and Neurite Maturation Assay in rat cortical cells for Neurite Count, Mundy Lab (AID 2284222);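 further: exposure from day 7 to day 12 in vitro with readout at day 12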
# In short: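 Primary rat cortical cells were plated, treated with AraC at DIV 5, then exposed to chemicals from DIV 7 through DIV 12. After fixation and immunostaining for MAP2 and synaptophysin, imaging quantified neurites, with DMSO as the negative control.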
# [21] = CCTE_Mundy_HCI_Cortical_Synap_Neur_Matur_CellBodySpotCount: CCTE's Synaptogenesis and Neurite Maturation Assay in rat cortical cells for Cell Body Spot Count, Mundy Lab (AID 2284223)
# In short: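 Primary rat cortical cultures, AraC added at DIV 5; dosed DIV 7 through DIV 12 […]. Fixed, stained for MAP2 and synaptophysin with Hoechst; cell body-associated synaptophysin puncta per neuron counted by high-content imaging, loss vs DMSO.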
# [22] = CCTE_Mundy_HCI_Cortical_NOG_NeuronCount: CCTE's Neurite Outgrowth Assay in rat cortical cells for Neuron Count, Mundy Lab (AID 2284236; active means hit-call score of the fitted dose curve at least 0.9, where 1 is the maximum;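 further: neurons counted by imaging betaIII-tubulin and Hoechst stained cortical cells; cells exposed to compound for about 48 hours before fixation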)
# In short: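 Read-out: neuron number by high-content imaging of betaIII-tubulin (Alexa Fluor-488) and Hoechst-labelled rat primary cortical cells.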
# [23] = CCTE_Mundy_HCI_Cortical_NOG_BPCount: CCTE's Neurite Outgrowth Assay in rat cortical cells for Branch Point Count, Mundy Lab (AID 2284237)
# In short: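 Measured 50.33 h after dosing, this morphology endpoint uses rat primary cortical cultures labelled for betaIII-tubulin. Branch points are quantified by high-content imaging, with DMSO as negative control and baseline.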
# [24] = CCTE_Mundy_HCI_hNP1_Casp3_7: CCTE's Caspase-Glo 3/7 Assay in human neuroprogenitor cells for Apoptosis, Mundy Lab (AID 2284240)
# In short: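 Luminescent caspase-3/7 readout, 26.5 h post-dose, in human neural progenitor cells from WA09 embryonic stem cells. Cells grew 40–44 h at 37 °C, 5% CO2 before chemical addition. Activity analysed as signal increase over DMSO baseline.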
# [25] = CCTE_Mundy_HCI_hNP1_CellTiter: CCTE's Cell Titer-Glo 2 Assay in human neuroprogenitor cells for Viability, Mundy Lab (AID 2284241; active means hit-call score of the fitted dose curve at least 0.9, where 1 is the maximum;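 further: a hit is a drop in ATP luminescence versus DMSO meaning reduced viability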)
# In short: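 Viability read as luminescent ATP content (CellTiter-Glo, 30 min room temperature) twenty-four hours after dosing, relative to DMSO. Cells: WA09-derived hNP1 neuroprogenitors on poly-L-ornithine/laminin, plated 40 to 44 hours before chemical.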
# [26] = CCTE_Mundy_HCI_iCellGluta_NOG_NeuriteCount: CCTE's Neurite Outgrowth Assay in iCellGluta cells for Neurite Count, Mundy Lab (AID 2284342; active means hit-call score of the fitted dose curve at least 0.9, where 1 is the maximum;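 further: chemical exposure about 48 hours starting 2 hours after plating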)
smiles,measurement,setting,value
CC1(C)[C@H](C=C(Cl)Cl)[C@@H]1C(=O)O[C@@H](C#N)c1cccc(Oc2ccccc2)c1,outcome,[1],inactive
same,outcome,[2],inactive
same,AC50,[3],4.81 µM (active)
same,AC50,[4],8.44 µM (active)
same,AC50,[5],4.92 µM (active)
same,AC50,[6],4.6 µM (active)
same,AC50,[7],5.97 µM (active)
same,AC50,[8],15 µM (active)
same,outcome,[9],inactive
same,outcome,[10],inactive
same,AC50,[11],2.25 µM (active)
same,AC50,[12],4.79 µM (active)
same,outcome,[13],inactive
same,outcome,[14],inactive
same,outcome,[15],inactive
same,outcome,[16],inactive
same,outcome,[17],inactive
same,outcome,[18],inactive
same,outcome,[19],inactive
same,outcome,[20],inactive
same,outcome,[21],inactive
same,outcome,[22],inactive
same,outcome,[23],inactive
same,outcome,[24],inactive
same,AC50,[25],26 µM (active)
same,outcome,[26],inactive
